Out of some 5,500 compounds screened, about 2,000 (36%) were called active. Another 18% or so got no clear call; they are omitted. No stated cut-off is given here; in the data, active means normalized growth mostly below about 0.91 (no sharp cut-off); inconclusive means no clear call, values can overlap the other calls; inactive means mostly above about 0.92. The list shows a part of the results.
Assay: chemical genetic growth profiling, strain panel (AID 1159580);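 further: tested at 20 µM; growth read once vehicle control cultures reached saturation at 30 °C; 1 = growth at the plate median or of vehicle wells; lower values mean less growth of the strain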
Conditions: S. cerevisiae deletion strains, growth OD
[1] = locus YAL021C, strain ccr4, active compounds read low
[2] = locus YAL026C, strain drs2, active compounds read low
[3] = locus YAL030W, strain snc1, active compounds read low
[4] = locus YBL061C, strain skt5, active compounds read low
[5] = locus YBR009C, strain hhf1, active compounds read low
[6] = locus YBR023C, strain chs3, active compounds read low
[7] = locus YBR171W, strain sec66, active compounds read low
[8] = locus YBR231C, strain swc5, active compounds read low
[9] = locus YBR279W, strain paf1, active compounds read low
[10] = locus YCL011C, strain gbp2, active compounds read low
[11] = locus YCL016C, strain dcc1, active compounds read low
[12] = locus YCL061C, strain MRC1, active compounds read low
[13] = locus YCL069W, strain vba3, active compounds read low
[14] = locus YCR088W, strain abp1, active compounds read low
[15] = locus YDL005C, strain med2, active compounds read low
[16] = locus YDL040C, strain nat1, active compounds read low
[17] = locus YDR001C, strain nth1, active compounds read low
[18] = locus YDR069C, strain doa4, active compounds read low
[19] = locus YDR137W, strain rgp1, active compounds read low
[20] = locus YDR159W, strain sac3, active compounds read low
[21] = locus YDR297W, strain sur2, active compounds read low
[22] = locus YDR334W, strain swr1, active compounds read low
[23] = locus YDR335W, strain msn5, active compounds read low
[24] = locus YDR392W, strain spt3, active compounds read low
[25] = locus YEL003W, strain gim4, active compounds read low
[26] = locus YEL037C, strain rad23, active compounds read low
[27] = locus YEL061C, strain CIN8 (second series), active compounds read low
[28] = locus YER015W, strain faa2, active compounds read low
[29] = locus YER016W, strain bim1, active compounds read low
[30] = locus YER111C, strain swi4, active compounds read low
[31] = locus YER155C, strain BEM2 (second series), active compounds read low
[32] = locus YFR010W, strain ubp6, active compounds read low
[33] = locus YGL167C, strain pmr1, active compounds read low
[34] = locus YGL173C, strain kem1, active compounds read low
[35] = locus YGL227W, strain vid30, active compounds read low
[36] = locus YGL240W, strain doc1, active compounds read low
[37] = locus YGL253W, strain hxk2, active compounds read low
[38] = locus YHR013C, strain ard1, active compounds read low
[39] = locus YHR027C, strain rpn1, active compounds read low
[40] = locus YHR030C, strain SLT2, active compounds read low
[41] = locus YHR079C, strain IRE1, active compounds read low
[42] = locus YHR142W, strain chs7, active compounds read low
[43] = locus YJL092W, strain hpr5, active compounds read low
[44] = locus YJL095W, strain BCK1 (second series), active compounds read low
[45] = locus YJL095W, strain BCK1, active compounds read low
[46] = locus YJL115W, strain asf1, active compounds read low
[47] = locus YJL129C, strain trk1, active compounds read low
[48] = locus YJL154C, strain vps35, active compounds read low
[49] = locus YJL164C, strain tpk1, active compounds read low
[50] = locus YJL166W, strain qcr8, active compounds read low
[51] = locus YJL187C, strain SWE1, active compounds read low
[52] = locus YJR066W, strain TOR1, active compounds read low
[53] = locus YKL160W, strain elf1, active compounds read low
[54] = locus YKR026C, strain gcn3, active compounds read low
[55] = locus YKR091W, strain srl3, active compounds read low
[56] = locus YLL001W, strain dnm1, active compounds read low
[57] = locus YLL026W, active compounds read low
[58] = locus YLL041C, strain sdh2, active compounds read low
[59] = locus YLR027C, strain aat2, active compounds read low
[60] = locus YLR113W, strain HOG1, active compounds read low
[61] = locus YLR221C, strain rsa3, active compounds read low
[62] = locus YLR258W, strain gsy2, active compounds read low
[63] = locus YLR262C, strain YPT6 (second series), active compounds read low
[64] = locus YLR320W, strain mms22, active compounds read low
[65] = locus YLR342W, strain FKS1, active compounds read low
[66] = locus YLR357W, strain rsc2, active compounds read low
[67] = locus YLR370C, strain arc18, active compounds read low
[68] = locus YLR384C, strain iki3, active compounds read low
[69] = locus YML120C, strain ndi1, active compounds read low
[70] = locus YMR058W, strain fet3, active compounds read low
[71] = locus YMR125W, strain sto1, active compounds read low
[72] = locus YMR129W, active compounds read low
[73] = locus YMR205C, strain PFK2, active compounds read low
[74] = locus YMR231W, strain pep5, active compounds read low
[75] = locus YNL071W, strain lat1, active compounds read low
[76] = locus YNL183C, strain NPR1, active compounds read low
[77] = locus YNL209W, strain ssb2, active compounds read low
[78] = locus YNL248C, strain rpa49, active compounds read low
[79] = locus YNL322C, strain KRE1 (second series), active compounds read low
[80] = locus YNR049C, strain mso1, active compounds read low
[81] = locus YOR001W, strain rrp6, active compounds read low
[82] = locus YOR070C, strain gyp1, active compounds read low
[83] = locus YOR080W, strain dia2, active compounds read low
[84] = locus YOR083W, strain WHI5, active compounds read low
[85] = locus YOR106W, strain vam3, active compounds read low
[86] = locus YOR231W, strain MKK1, active compounds read low
[87] = locus YOR265W, strain rbl2, active compounds read low
[88] = locus YOR270C, strain vph1, active compounds read low
[89] = locus YOR290C, strain snf2, active compounds read low
[90] = locus YPL051W, strain arl3, active compounds read low
[91] = locus YPL078C, strain atp4, active compounds read low
[92] = locus YPL106C, strain sse1, active compounds read low
[93] = locus YPL240C, strain hsp82, active compounds read low
[94] = locus YPL256C, strain CLN2, active compounds read low

Measured: normalized growth

COc1ccc(/C=C/C(=O)c2ccc(O)cc2O)cc1
active: [1] 0.643 | [2] 0.39 | [3] 0.477 | [4] 0.371 | [5] 0.329 | [6] 0.296 | [7] 0.736 | [8] 0.35 | [9] 0.486 | [10] 0.414 | [11] 0.398 | [12] 0.494 | [13] 0.436 | [14] 0.637 | [15] 0.412 | [16] 0.68 | [17] 0.546 | [18] 0.815 | [19] 0.218 | [20] 0.355 | locus YDR195W, strain ref2 0.69 | [21] 0.643 | [22] 0.383 | [23] 0.477 | [24] 0.107 | [25] 0.333 | [26] 0.678 | [27] 0.222 | [28] 0.496 | [29] 0.488 | [30] 0.193 | [31] 0.125 | [32] 0.661 | [33] 0.782 | [34] 0.326 | [35] 0.246 | [36] 0.349 | [37] 0.23 | [38] 0.352 | [39] 0.59 | [40] 0.458 | [41] 0.48 | [42] 0.175 | [43] 0.523 | [44] 0.187 | [45] 0.423 | [46] 0.56 | [47] 0.386 | [48] 0.697 | [49] 0.324 | [50] 0.266 | [51] 0.492 | [52] 0.439 | [53] 0.299 | [54] 0.784 | [55] 0.699 | [56] 0.528 | [57] 0.267 | [58] 0.615 | [59] 0.369 | [60] 0.361 | [61] 0.28 | [62] 0.476 | [63] 0.221 | [64] 0.14 | [65] 0.313 | [66] 0.633 | [67] 0.619 | [68] 0.671 | [69] 0.336 | [70] 0.34 | [71] 0.205 | [72] 0.707 | [73] 0.26 | [74] 0.462 | [75] 0.0785 | [76] 0.516 | [77] 0.661 | [78] 0.402 | [79] 0.618 | [80] 0.631 | [81] 0.444 | [82] 0.336 | [83] 0.631 | [84] 0.479 | [85] 0.38 | [86] 0.495 | [87] 0.535 | [88] 0.161 | [89] 0.28 | [90] 0.273 | [91] 0.32 | [92] 0.458 | [93] 0.44 | [94] 0.5

COc1ccc(/C=C/C(=O)Nc2ccccc2C(=O)O)cc1OC
inactive: locus YAL013W, strain DEP1, active compounds read low 1.03 | locus YAL040C, strain CLN3, active compounds read low 0.97 | locus YCL061C, strain MRC1 (second series), active compounds read low 0.99 | locus YDR150W, strain NUM1, active compounds read low 0.994 | locus YDR363W, strain ESC2, active compounds read low 1.01 | locus YER002W, strain NOP16, active compounds read low 0.985 | locus YMR263W, strain SAP30, active compounds read low 0.996 | locus YMR307W, strain GAS1, active compounds read low 1.01 | locus YNL175C, strain NOP13, active compounds read low 0.979 | locus YNL197C, strain WHI3, active compounds read low 0.964 | locus YNL224C, strain SQS1, active compounds read low 0.999 | locus YNL322C, strain KRE1, active compounds read low 1.02 | locus YOR083W, strain WHI5 (second series), active compounds read low 0.964 | locus YPL055C, strain LGE1, active compounds read low 1.05 | locus YPL241C, strain CIN2, active compounds read low 0.991

COc1ccc(/C=C/C(=O)c2cc(O)ccc2O)cc1
active: [1] 0.81 | [2] 0.224 | [3] 0.31 | [4] 0.38 | [5] 0.15 | [6] 0.314 | [7] 0.521 | [8] 0.324 | [9] 0.242 | [10] 0.15 | [11] 0.227 | [12] 0.167 | [13] 0.13 | [14] 0.263 | [15] 0.424 | [16] 0.646 | [17] 0.344 | [18] 0.844 | [19] 0.285 | [20] 0.268 | locus YDR195W, strain ref2 0.482 | [21] 0.362 | [22] 0.172 | [23] 0.238 | [24] 0.0876 | [25] 0.133 | [26] 0.617 | [27] 0.0921 | [28] 0.429 | [29] 0.426 | [30] 0.0945 | [31] 0.106 | [32] 0.685 | [33] 0.894 | [34] 0.516 | [35] 0.103 | [36] 0.48 | [37] 0.172 | [38] 0.421 | [39] 0.661 | [40] 0.432 | [41] 0.456 | [42] 0.101 | [43] 0.272 | [44] 0.0826 | [45] 0.427 | [46] 0.416 | [47] 0.373 | [48] 0.613 | [49] 0.152 | [50] 0.141 | [51] 0.269 | [52] 0.465 | [53] 0.136 | [54] 0.449 | [55] 0.593 | [56] 0.338 | [57] 0.226 | [58] 0.379 | [59] 0.267 | [60] 0.396 | [61] 0.113 | [62] 0.333 | [63] 0.289 | [64] 0.123 | [65] 0.248 | [66] 0.717 | [67] 0.72 | [68] 0.605 | [69] 0.221 | [70] 0.152 | [71] 0.156 | [72] 0.546 | [73] 0.178 | [74] 0.522 | [75] 0.0772 | [76] 0.475 | [77] 0.606 | [78] 0.319 | [79] 0.462 | [80] 0.594 | [81] 0.349 | [82] 0.309 | [83] 0.71 | [84] 0.38 | [85] 0.391 | [86] 0.464 | [87] 0.425 | [88] 0.191 | [89] 0.145 | [90] 0.29 | [91] 0.166 | [92] 0.483 | [93] 0.275 | [94] 0.551

Source: PubChem BioAssay AID1159580 (chemical genetic matrix, 2015)
